Structures can show the parent of a compound that is named as a salt. ± gives the standard deviation of the averaged measurements.
Columns and labels:
[1] = test system: Saccharomyces cerevisiae BY4741 SeMeCo community; assay: mean cell size (pixel area) (pixels); higher = larger cells; settings: 10 µM; 24 h; SM minimal medium
Outline: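 In this assay, mean cell pixel area per well was obtained from automated confocal images of paraformaldehyde-fixed yeast analysed in Harmony. The cells were a Saccharomyces cerevisiae BY4741 community with four plasmids, each complementing one auxotrophy and carrying a fluorescent marker, grown for 24 h in SM medium with drug at a final 10 µM in 384-well plates. Values are averaged across 3 replicates. Same SeMeCo high-content imaging drug screen: Selleck FDA-approved drugs at 10 µM, 24 h in SM medium, 384-well plates, 3 replicates.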

[2] = test system: Saccharomyces cerevisiae BY4741 SeMeCo community; assay: z-score of prototroph abundance vs DMSO median; higher = larger share of this subpopulation than in DMSO controls; settings: 10 µM; 24 h; SM minimal medium; subpopulation (auxotrophy): Prototroph
Outline: (§1)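 Subpopulation abundance was reported as a z-score against the median of vehicle wells. The Saccharomyces cerevisiae BY4741 community, carrying four plasmids that each restored one auxotrophy and encoded a distinct fluorescent protein, was grown 24 h in minimal SM medium in 384-well plates holding library drugs at 10 µM final. Cells were paraformaldehyde-fixed and imaged by automated confocal microscopy, with single-auxotroph fluorescent strains used for thresholds and autofluorescence correction.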

[3] = test system: Saccharomyces cerevisiae BY4741 SeMeCo community; assay: z-score of subpopulation abundance vs DMSO median, subpopulation auxotrophic for M; higher = larger share of this subpopulation than in DMSO controls; settings: 10 µM; 24 h; SM minimal medium; subpopulation (auxotrophy): M
Outline: as §1

[4] = test system: Saccharomyces cerevisiae BY4741 SeMeCo community; assay: z-score of subpopulation abundance vs DMSO median, subpopulation auxotrophic for L; higher = larger share of this subpopulation than in DMSO controls; settings: 10 µM; 24 h; SM minimal medium; subpopulation (auxotrophy): L
Outline: as §1

[5] = test system: Saccharomyces cerevisiae BY4741 SeMeCo community; assay: z-score of subpopulation abundance vs DMSO median, subpopulation auxotrophic for H; higher = larger share of this subpopulation than in DMSO controls; settings: 10 µM; 24 h; SM minimal medium; subpopulation (auxotrophy): H
Outline: as §1

[6] = test system: Saccharomyces cerevisiae BY4741 SeMeCo community; assay: z-score of subpopulation abundance vs DMSO median, subpopulation auxotrophic for LU; higher = larger share of this subpopulation than in DMSO controls; settings: 10 µM; 24 h; SM minimal medium; subpopulation (auxotrophy): LU
Outline: as §1

[7] = test system: Saccharomyces cerevisiae BY4741 SeMeCo community; assay: z-score of subpopulation abundance vs DMSO median, subpopulation auxotrophic for LM; higher = larger share of this subpopulation than in DMSO controls; settings: 10 µM; 24 h; SM minimal medium; subpopulation (auxotrophy): LM
Outline: as §1

[8] = test system: Saccharomyces cerevisiae BY4741 SeMeCo community; assay: z-score of subpopulation abundance vs DMSO median, subpopulation auxotrophic for HM; higher = larger share of this subpopulation than in DMSO controls; settings: 10 µM; 24 h; SM minimal medium; subpopulation (auxotrophy): HM
Outline: as §1

[9] = test system: Saccharomyces cerevisiae BY4741 SeMeCo community; assay: z-score of subpopulation abundance vs DMSO median, subpopulation auxotrophic for HU; higher = larger share of this subpopulation than in DMSO controls; settings: 10 µM; 24 h; SM minimal medium; subpopulation (auxotrophy): HU
Outline: as §1

[10] = test system: Saccharomyces cerevisiae BY4741 SeMeCo community; assay: z-score of subpopulation abundance vs DMSO median, subpopulation auxotrophic for UM; higher = larger share of this subpopulation than in DMSO controls; settings: 10 µM; 24 h; SM minimal medium; subpopulation (auxotrophy): UM
Outline: as §1

[11] = test system: Saccharomyces cerevisiae BY4741 SeMeCo community; assay: z-score of subpopulation abundance vs DMSO median, subpopulation auxotrophic for HLU; higher = larger share of this subpopulation than in DMSO controls; settings: 10 µM; 24 h; SM minimal medium; subpopulation (auxotrophy): HLU
Outline: as §1

[12] = test system: Saccharomyces cerevisiae BY4741 SeMeCo community; assay: z-score of subpopulation abundance vs DMSO median, subpopulation auxotrophic for HLM; higher = larger share of this subpopulation than in DMSO controls; settings: 10 µM; 24 h; SM minimal medium; subpopulation (auxotrophy): HLM
Outline: as §1

[13] = test system: Saccharomyces cerevisiae BY4741 SeMeCo community; assay: z-score of subpopulation abundance vs DMSO median, subpopulation auxotrophic for HUM; higher = larger share of this subpopulation than in DMSO controls; settings: 10 µM; 24 h; SM minimal medium; subpopulation (auxotrophy): HUM
Outline: as §1

[14] = test system: Saccharomyces cerevisiae BY4741 SeMeCo community; assay: z-score of subpopulation abundance vs DMSO median, subpopulation auxotrophic for LUM; higher = larger share of this subpopulation than in DMSO controls; settings: 10 µM; 24 h; SM minimal medium; subpopulation (auxotrophy): LUM
Outline: as §1

[15] = test system: Saccharomyces cerevisiae BY4741 SeMeCo community; assay: z-score of subpopulation abundance vs DMSO median, subpopulation auxotrophic for HLUM; higher = larger share of this subpopulation than in DMSO controls; settings: 10 µM; 24 h; SM minimal medium; subpopulation (auxotrophy): HLUM
Outline: as §1

[16] = test system: Saccharomyces cerevisiae BY4741 SeMeCo community; assay: z-score of subpopulation abundance vs DMSO median, subpopulation auxotrophic for U; higher = larger share of this subpopulation than in DMSO controls; settings: 10 µM; 24 h; SM minimal medium; subpopulation (auxotrophy): U
Outline: as §1

[17] = test system: Saccharomyces cerevisiae BY4741 SeMeCo community; assay: z-score of subpopulation abundance vs DMSO median, subpopulation auxotrophic for HL; higher = larger share of this subpopulation than in DMSO controls; settings: 10 µM; 24 h; SM minimal medium; subpopulation (auxotrophy): HL
Outline: as §1

Row | Compound | mean cell size [1] | z-score of prototroph abundance [2] | z-score of subpopulation abundance [3] | z-score of subpopulation abundance [4] | z-score of subpopulation abundance [5] | z-score of subpopulation abundance [6] | z-score of subpopulation abundance [7] | z-score of subpopulation abundance [8] | z-score of subpopulation abundance [9] | z-score of subpopulation abundance [10] | z-score of subpopulation abundance [11] | z-score of subpopulation abundance [12] | z-score of subpopulation abundance [13] | z-score of subpopulation abundance [14] | z-score of subpopulation abundance [15] | z-score of subpopulation abundance [16] | z-score of subpopulation abundance [17]
1 | CC[C@H]1OC(=O)[C@H](C)[C@@H](O[C@H]2C[C@@](C)(OC)[C@@H](O)[C@H](C)O2)[C@H](C)[C@@H](O[C@@H]2O[C@H](C)C[C@H](N(C)C)[C@H]2O)[C@](C)(O)C[C@@H](C)CN(C)[C@H](C)[C@@H](O)[C@]1(C)O [Azithromycin Dihydrate] | 12.5 ± 0.38 | -0.48 | 0.58 | 0.09 | 0.7 | -0.14 | -0.45 | 0.39 | -0.53 | 0.16 | -0.73 | 0.07 | 0.97 | -0.75 | -0.18 | – | –
2 | O=C(O)c1ccccc1C(=O)Nc1ccc(S(=O)(=O)Nc2nccs2)cc1 [Phthalylsulfathiazole] | 12 ± 0.48 | -0.99 | 1.08 | -0.97 | -0.26 | -0.05 | 0.02 | 0.77 | 1.23 | – | 0.04 | -0.76 | 0.99 | – | 0.99 | 1.18 | –
3 | CO/N=C(\C(=O)N[C@@H]1C(=O)N2C(C(=O)O)=C(CSC(=O)c3ccco3)CS[C@H]12)c1csc(N)n1 [Ceftiofur HCl] | 12.54 ± 0.051 | – | -0.14 | -0.69 | – | 1 | -0.53 | 0.46 | 0.85 | – | 0.02 | 0.11 | 2.38 | -0.05 | 0.19 | 1.47 | -0.8
4 | C[n+]1ccccc1/C=N/O [Pralidoxime chloride] | 11.9 ± 0.062 | -0.28 | 1.37 | -0.96 | -1.61 | 0.11 | 0.17 | -0.08 | 0.45 | 1.18 | -0.43 | -0.4 | 0.39 | 0.34 | -0.34 | – | -0.65
5 | Cc1c(C(N)=O)cc([N+](=O)[O-])cc1[N+](=O)[O-] [Dinitolmide] | 12.4 ± 0.22 | -0.01 | -0.14 | 0.45 | – | 1.05 | 0.46 | -0.5 | 0.78 | 0.34 | -0.18 | -0.3 | -0.56 | -0.13 | 0.38 | – | -0.36
6 | CCOC(=O)C1=C(C)NC(C)=C(C(=O)OCC)C1c1ccccc1/C=C/C(=O)OC(C)(C)C [Lacidipine] | 12.5 ± 0.14 | 0.54 | 3.48 | 1.08 | 1.2 | -2.51 | 1.6 | 1.9 | -2.93 | -2.61 | -0.94 | 1.17 | -0.96 | – | -0.21 | – | -0.42
7 | Cc1nc(C)c(Cl)c(O)c1Cl [Clopidol] | 12.22 ± 0.083 | – | -0.51 | 0.46 | 0.6 | 0.07 | -0.19 | -0.62 | -0.28 | -0.13 | -0.09 | 0.14 | -0.08 | – | -0.36 | -0.09 | 0.28
8 | C[C@@H]1CC(=O)NN=C1c1ccc(NN=C(C#N)C#N)cc1 [Levosimendan] | 12.5 ± 0.19 | -0.07 | -0.05 | -0.16 | -0.43 | 0.42 | -0.47 | 0.22 | 0.25 | 0.05 | -0.67 | -0.43 | 0.67 | – | -0.43 | 0.92 | -0.63
9 | O=C1CN(/N=C/c2ccc([N+](=O)[O-])o2)C(=O)N1 [Nitrofurantoin] | 12.47 ± 0.1 | – | 0.84 | -0.13 | – | -0.11 | -0.69 | -0.67 | -0.72 | 0.27 | -0.69 | -0.2 | -0.82 | -0.21 | -0.04 | – | 0.1
10 | C[C@]12CC[C@@H]3c4ccc(O)cc4CC[C@H]3[C@@H]1C[C@@H](O)[C@@H]2O [Estriol] | 12.41 ± 0.12 | – | -0.11 | 0.63 | 0.24 | -0.08 | 0.01 | -0.18 | -0.16 | -0.62 | -0.08 | 0.3 | -0.83 | – | -0.69 | -0.19 | –
11 | CNCC[C@@H](Oc1ccccc1C)c1ccccc1 [Atomoxetine HCl] | 12.4 ± 0.22 | 0.61 | 0.21 | 0.96 | -0.84 | 0 | 0.36 | -0.84 | -0.99 | -0.26 | 0.11 | -0.77 | -1.01 | 0.05 | 1.1 | – | -0.43

From the supplement of paper PMC8975748
